Test results reported in PubChem BioAssay (NCATS).
Results filed as inconclusive are left out. Where a call stands in place of a potency, no number is given. Active and inactive are the calls of the source. Calls come from the whole dose curve; as a rule, active = well fitted cell-killing curve with a large enough effect; inconclusive = small, poorly fitted or top-dose-only effect; inactive = flat fitted curve, though single readings scatter.

Test: Cell Viability - LYMP2-015 (AID 971)
Settings: LYMP2-015 lymphoblastoid cell viability; series mostly up to 92.2 µM
Summary of the method: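 LYMP2-015 human lymphoblastoid cells (2500/well) in complete medium, compound-treated 24 h at 37 C; viability read as cellular ATP by CellTiter-Glo luminescence after 30 min at room temperature. AC50 from Hill-equation fits of qHTS concentration-response data.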
Note: nearly all actives have a fitted effect of over 55% in size.

| SMILES | outcome |
| --- | --- |
| CCCCOC(=O)c1ccc(O)cc1 | inactive |
| COc1ccccc1O | inactive |
| CCCCCCCCCCCCOS(=O)(=O)O | inactive |
| Cc1cc(CC(=O)O)n(C)c1C(=O)c1ccc(Cl)cc1 | inactive |
| NCCNCCNCCN | inactive |
| NC(=O)c1ncn([C@@H]2O[C@H](CO)[C@@H](O)[C@H]2O)n1 | inactive |
| Nc1ccc(S(=O)(=O)Nc2nccs2)cc1 | inactive |
| CC12CCC(CC1)C(C)(C)O2 | inactive |
| Oc1cccc(O)c1 | inactive |
| NCCNCCNCCNCCN | inactive |
| Cc1cc2nc3c(=O)[nH]c(=O)nc-3n(C[C@H](O)[C@H](O)[C@H](O)CO)c2cc1C | inactive |
| O=C1O[C@H]([C@@H](O)CO)C(O)=C1O | inactive |
| CC1(C)[C@@H]2CC[C@@]1(C)C(=O)C2 | inactive |
| O=C1c2c(O)cccc2Cc2cccc(O)c21 | inactive |
| [Cl][In]([Cl])[Cl] | inactive |
| C[C@]12C[C@H](O)[C@H]3[C@@H](CCC4=CC(=O)CC[C@@]43C)[C@@H]1CC[C@@H]2C(=O)CO | inactive |

Test: Cell Viability - LYMP2-017 (AID 972); note: potency is the fitted concentration of half-maximal effect
Settings: LYMP2-017 lymphoblastoid cell viability; series mostly up to 92.2 µM
Summary of the method: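 LYMP2-017 human lymphoblastoid cells (2500/well) settled 5 hr at 37 C, then exposed to compound 24 hr at 37 C in complete medium. Viability taken as intracellular ATP by CellTiter-Glo luminescence after 30 min at RT; AC50 from Hill fits.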

| SMILES | Potency |
| --- | --- |
| CCCCOC(=O)c1ccc(O)cc1 | inactive |
| COc1ccccc1O | inactive |
| CCCCCCCCCCCCOS(=O)(=O)O | inactive |
| Cc1cc(CC(=O)O)n(C)c1C(=O)c1ccc(Cl)cc1 | inactive |
| NCCNCCNCCN | inactive |
| NC(=O)c1ncn([C@@H]2O[C@H](CO)[C@@H](O)[C@H]2O)n1 | inactive |
| Nc1ccc(S(=O)(=O)Nc2nccs2)cc1 | inactive |
| Cc1c(O)cccc1C(=O)N[C@@H](CSc1ccccc1)[C@H](O)CN1C[C@H]2CCCC[C@H]2C[C@H]1C(=O)NC(C)(C)C | 50.1 µM (active) |
| CC12CCC(CC1)C(C)(C)O2 | inactive |
| Oc1cccc(O)c1 | inactive |
| NCCNCCNCCNCCN | inactive |
| Cc1cc2nc3c(=O)[nH]c(=O)nc-3n(C[C@H](O)[C@H](O)[C@H](O)CO)c2cc1C | inactive |
| CC1(C)[C@@H]2CC[C@@]1(C)C(=O)C2 | inactive |
| O=C1c2c(O)cccc2Cc2cccc(O)c21 | inactive |
| [Cl][In]([Cl])[Cl] | inactive |
| C[C@]12C[C@H](O)[C@H]3[C@@H](CCC4=CC(=O)CC[C@@]43C)[C@@H]1CC[C@@H]2C(=O)CO | inactive |

Test: Cell Viability - LYMP2-019 (AID 973)
Settings: LYMP2-019 lymphoblastoid cell line viability; series mostly up to 92.2 µM
Summary of the method: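 Human lymphoblastoid LYMP2-019 cells (2500/well) preincubated 5 h at 37 C, then treated 24 h at 37 C in complete medium. Viability by CellTiter-Glo ATP luminescence after 30 min at room temperature; AC50 from Hill fits.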

| SMILES | outcome |
| --- | --- |
| CCCCOC(=O)c1ccc(O)cc1 | inactive |
| COc1ccccc1O | inactive |
| CCCCCCCCCCCCOS(=O)(=O)O | inactive |
| Cc1cc(CC(=O)O)n(C)c1C(=O)c1ccc(Cl)cc1 | inactive |
| NCCNCCNCCN | inactive |
| CC12CCC(CC1)C(C)(C)O2 | inactive |
| Oc1cccc(O)c1 | inactive |
| NCCNCCNCCNCCN | inactive |
| Cc1cc2nc3c(=O)[nH]c(=O)nc-3n(C[C@H](O)[C@H](O)[C@H](O)CO)c2cc1C | inactive |
| O=C1O[C@H]([C@@H](O)CO)C(O)=C1O | inactive |
| CC1(C)[C@@H]2CC[C@@]1(C)C(=O)C2 | inactive |
| O=C1c2c(O)cccc2Cc2cccc(O)c21 | inactive |
| [Cl][In]([Cl])[Cl] | inactive |
| C[C@]12C[C@H](O)[C@H]3[C@@H](CCC4=CC(=O)CC[C@@]43C)[C@@H]1CC[C@@H]2C(=O)CO | inactive |
